CYP2C9 act: activators of human CYP2C9 | P11712 | recombinant CYP2C9, luciferin-H conversion, luminescence; active compounds read high; factor 1 = untreated enzyme, 0 = blocked | activation factor at 5 µM | 96,000 compounds, 1.4% hits | AID 1024;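 active = activation factor of 2 or more for CYP2C9 at a 5 µM dose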;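 also: 0 = sulfaphenazole-blocked wells and 1 = vehicle-only wells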
CYP2C9 inh: inhibitors of human CYP2C9; CYP2C9 Supersomes, luciferin-H conversion, luminescence; inhibition, % at 5 µM; AID 777; 96,000 compounds, 20% hits; P11712;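 active = blocking of liver enzyme CYP2C9 beyond about 50% at 5 µM, limit read from the data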
CYP2C19 activ: cytochrome P450 2C19 (human) activation; recombinant CYP2C19, luciferin-H EGE luminescence; active compounds read high; 0 = fully inhibited enzyme, 1 = untreated enzyme; activation factor at 5 µM; 96,000 tested, under 10 active; AID 1025;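 active = activation factor of at least 2 at 5 µM in the primary screen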;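 also: 0 = wells with 2.5 mM tranylcypromine and 1 = vehicle-only wells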
Target sequence (P33261 whole entry, looked up): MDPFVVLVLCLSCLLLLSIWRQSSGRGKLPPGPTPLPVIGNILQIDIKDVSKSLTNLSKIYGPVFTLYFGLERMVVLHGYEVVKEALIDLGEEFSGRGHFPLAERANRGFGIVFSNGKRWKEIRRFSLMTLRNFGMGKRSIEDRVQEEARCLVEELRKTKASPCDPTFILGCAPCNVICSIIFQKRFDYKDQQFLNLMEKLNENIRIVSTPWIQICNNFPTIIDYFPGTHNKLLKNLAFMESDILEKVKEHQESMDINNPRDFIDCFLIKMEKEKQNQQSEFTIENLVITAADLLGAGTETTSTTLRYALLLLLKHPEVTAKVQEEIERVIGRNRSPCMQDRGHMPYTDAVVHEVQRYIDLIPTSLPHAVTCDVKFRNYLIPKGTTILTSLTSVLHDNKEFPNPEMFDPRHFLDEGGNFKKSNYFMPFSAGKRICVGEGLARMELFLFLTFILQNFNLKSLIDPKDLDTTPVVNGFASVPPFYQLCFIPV
Measles CPE: protection of cells from measles virus; AID 841; 140,000 compounds, 1.5% hits; protection (pct of control), % at 4 µM; Measles virus-infected cells, CPE protection, absorbance; in the data active = protection mostly above about 24%, no sharp cut-off; inactive = mostly below about 26%
CYP2C19 inh: inhibitors of human CYP2C19 | P33261 | CYP2C19 Supersomes, luciferin-H EGE luminescence, 30 min | inhibition, % at 5 µM | 96,000 compounds, 21% hits;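 active = CYP2C19 inhibition above a set limit at 5 µM in the primary screen, cut at about 50% in these data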;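 also: plate controls were negative control wells for no effect and 2.5 mM tranylcypromine positive control for full effect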
Starred values were filed as active, the others as inactive; . = no result given. The list is not random: actives were taken first. Their share in the collection is about 22%.

SMILES	CYP2C9 act	CYP2C9 inh	CYP2C19 activ	Measles CPE	CYP2C19 inh
N#CCc1ccc(C(=O)c2ccccc2F)s1	1	4	0.7	11	25
CCOC(=O)c1c(NC(=O)CSc2nc3ccccc3o2)sc(C)c1C	0.5	46	0.7	4	31
Cc1ccc(S(=O)(=O)N2CCOCC2)cc1NC(=O)COC(=O)CCC(=O)c1cccs1	0.9	14	0.8	22	16
COc1ccc(-n2nc(C(=O)NCC(=O)NCC3CCCO3)c3ccccc3c2=O)cc1Cl (centres undefined)	0.4	60*	0.8	6	15
COc1ccc(CNC(=O)C(CCSC)NC(=O)c2ccco2)cc1 (centres undefined)	0.5	48	0.4	11	60*
N#Cc1c(NC(=O)C2CC2)sc2c1CCCCC2	.	.	.	16	.
C=CCn1c(SCC(=O)NC2CCCCC2)nnc1-c1sc(N)nc1C	0.7	33	1	13	1
O=C(O)Cn1c(SCCOc2ccccc2F)nc2ccccc21	0.3	70*	0.9	4	8
O=C1c2ccccc2C(Nc2ccc(Cl)cn2)N1c1cccnc1 (centres undefined)	0.8	25	0.2	22	85*
O=C1N2c3ccccc3CCc3cccc(c32)C1(O)C(F)(F)F (centres undefined)	0.7	34	0.5	12	52*
CCOc1ccc(Br)cc1S(=O)(=O)Nc1nc(CN2CCOCC2)nc2sc(C)c(C)c12	0.7	30	0.8	2	17
CCCn1c(SCC(=O)c2ccc3c(c2)OCCO3)nnc1-c1ccco1	0.8	21	0.7	6	31
O=C(CSc1nc(O)cc(=O)[nH]1)N1CCCc2ccccc21	1	3	0.9	48*	9
Cc1cccc(NC(=S)NCCc2c[nH]c3ccccc23)c1	.	.	.	3	.
NC(=O)CSc1nnc(-c2ccncc2)n1-c1ccc(Cl)cc1	.	.	.	5	.
C=CCn1c(=O)c2c(nc3n2CCN3c2cccc(Cl)c2C)n(C)c1=O	0.5	45	0.9	7	8
O=C(CSc1nc2c(sc3ccccc32)c(=O)n1Cc1ccco1)NCC1CCCO1 (centres undefined)	0.3	68*	0.5	3	51*
CC(=O)/C(=N/Nc1ccccc1)N1CCOCC1	1.1	-6	0.8	2	16
O=C(CSc1nnc(-c2ccncc2)n1Cc1ccco1)N1c2ccccc2Sc2ccc(Cl)cc21	.	.	.	3	.
COc1cc2c(cc1OC)C1=C(C#N)CN(CC(=O)O)CN1CC2	0.4	57*	0.7	3	27
COc1ccc(-c2csc(N3CCC(C(N)=O)(N4CCCCC4)CC3)n2)cc1	0.8	15	1.2	6	-16
CCCCn1c(=O)n(CC(=O)Nc2ccc(C)c(Cl)c2)c(=O)c2c1ncn2Cc1ccco1	0.4	62*	0.5	6	51*
CNC(=S)N1CCN(c2ccc(OC)cc2)CC1	0.8	15	0.3	4	70*
CC1(C)CC(=O)C(C(=O)/C=C/NCCc2ccccc2)C(=O)C1	0.3	74*	1	3	3
O=C(CCn1c(=O)oc2ccccc21)N1CCN(c2ccccc2F)CC1	0.7	27	0.3	5	73*
SMILES	CYP2C9 act	CYP2C9 inh	CYP2C19 activ	Measles CPE	CYP2C19 inh
CC(CCc1ccccc1)NC(=O)CN1CCN(Cc2ccc(Cl)cc2)C1=O (centres undefined)	0.4	56*	0.3	5	71*
CC(C)CSc1nc(N2CCOCC2)c2c(c1C#N)CC(C)(C)SC2	0.1	87*	0.7	21	26
O=C(CCC(=O)c1cccs1)Nc1ccc(F)c(F)c1F	1	-4	0.3	8	66*
Cc1ccc(-c2noc(CN3C(C)CCCC3C)n2)cc1 (centres undefined)	0.6	36	0.5	5	51*
Cn1c2ccccc2c2nn(-c3ccccc3)c(=O)cc21	0.7	30	0.3	5	71*
COC(=O)C1=C(C)NC(C)=C(C(=O)OC)C1c1cc2cc(C)ccc2[nH]c1=O	0.7	26	0.9	22	10
CCCc1cc(C(=O)Nc2c(C)n(C)n(-c3ccccc3)c2=O)no1	0.8	22	0.9	16	10
CC(=O)c1cccc(NC(=O)Nc2cccnc2)c1	.	.	.	5	.
CCSc1nnc(NC(=O)CSc2nnc(-c3c[nH]c4ccccc34)n2C)s1	0.2	76*	0.7	10	30
COc1cc(OC)c(NC(=O)CCNS(=O)(=O)c2cc(Br)cnc2N)cc1Cl	0.1	94*	0.6	29	36
COc1ccc(CCNC(=O)COC(=O)C23CC4CC(CC(C4)C2)C3)cc1	.	.	.	9	.
CCCSC(=O)N(CC)CC(=O)Nc1c(CC)cccc1CC	0.4	62*	0.3	9	66*
CN(C)c1ccc(/C=N/NC(=O)C(=O)/C=C2\NC3(CCCC3)Cc3ccccc32)cc1	.	.	.	5	.
COc1ccc(C(=O)NCCn2cc(SCC(=O)Nc3cc(C)on3)c3ccccc32)cc1OC	0.6	45	0.4	5	56*
CCCCN(C)CCNC(=O)Cn1c(=O)sc2ccccc21	1.1	-5	1.1	11	-7
CN(Cc1ccccc1)c1oc(-c2ccco2)nc1C#N	0.4	62*	0.4	6	59*
Cc1cnc(C)c(N2CCC(C(=O)NC(C)c3cccs3)CC2)n1 (centres undefined)	1.4	-40	0.7	14	31
COC(=O)c1ccccc1S(=O)(=O)N(Cc1cc2ccc(OC)cc2[nH]c1=O)CC1CCCO1 (centres undefined)	0.1	90*	0.6	33	38
COc1ccc(NS(=O)(=O)c2cccs2)c(OC)c1	1.7	-68	0.5	1	55*
COc1ccc(OC)c(NC(=O)C(=O)NNC(=O)c2cccs2)c1	.	.	.	8	.
Cc1ccc(S(=O)(=O)N2CCN(C(=O)C3Cc4ccccc4CN3C(=O)c3ccco3)CC2)cc1 (centres undefined)	0.9	12	0.8	3	15
Cc1c(C(=O)Nc2ccc3c(c2)OCO3)sc2nc(-c3ccccc3)cn12	0.6	41	1	9	1
CC1=CC2=NC(=O)/C(=C\c3cccn3CCOc3cc(C)ccc3C)C(=N)N2O1	.	.	.	15	.
CCOC(=O)c1c(N)c(C#N)cn1-c1ccccc1	1	-2	0.8	13	25
CC(=O)Nc1ccc(S(=O)(=O)Oc2cccc(N3C(=O)C4CCCCC4C3=O)c2)cc1 (centres undefined)	0.2	75*	0.6	5	41
Cc1sc2ncnc(NCCN3CCOCC3)c2c1C	0.8	17	1	17	-2
CCOC(=O)CN(C(=O)CNC(=O)c1cccs1)C(C(=O)NC1CCCC1)c1cccnc1 (centres undefined)	0.9	12	0.8	3	17
